# Results taken from PubChem BioAssay (NCI).
# “And” between values parts separate entries of the source, which are not always exact repeats. Equal values may be shown once. About 83,000 compounds went through this panel and 20% of them were active in at least one assay; those are over-represented in the sample as a whole.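 Testing used 96-well plates and a 48-hour single-concentration exposure. Example: -40 means 40% of the starting cells died.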 The source made the active and inactive calls.
# Test system: NCI-H522 lung
# Assay: NCI-60 one-dose screen, 48 h (100 = growth as untreated, 0 = no growth, -100 = all killed)
# Settings: 10 µM unless noted
# Method: Growth inhibition of the NCI-H522 human Non-Small Cell Lung tumor cell line is measured as a screen for anti-cancer activity. Cells are grown in 96 well plates and exposed to the test compound for 48 hours. Compounds are tested at a single concentration, which is 10^-5 M for most compounds. The reported endpoint is percent growth (GI% or GIPRCNT), where numbers from 0 - 100% represent growth inhibition, and numbers from -100% - 0 represent cell death. For example, a value of 40 represents 60% growth inhibition. A value of 0 means no net growth occurred over the course of the experiment. A value of -40 indicates 40% of cells at the beginning of the experiment died by the end of the experiment. A value of -100 means all cells are dead at the end of the experiment.
# NCI-60 Human Tumor Cell Lines Screen was performed using the standard one-dose NCI protocol, which is described in more detail at https://dtp.cancer.gov/discovery_development/nci-60/default.htm.
# Compounds with GIPRCNT values below 10 were considered active. Activity score was based on GIPRCNT using the following formula: […]
# Score is 0 for GIPRCNT values of 100 or above, 50 for GIPRCNT values of 0, and 100 for GIPRCNT values of -100.
row,Compound,growth
1,CCCCOC1NC(=O)NC(=O)C1(F)C(=O)OCC (stereo not given),80.1% (inactive)
2,C(#CCN1CCOCC1)CCCN1CCOCC1,105% (inactive) and 95.4% (inactive)
3,N#Cc1ccc(/C=C/C(=O)c2ccccc2)cc1,83.1% (inactive)
4,COC(=O)c1cc(C(=O)OC)cc([N+](=O)[O-])c1,90.6% (inactive)
5,OC1CCCN(Cc2ccccc2)C1 (stereo not given),101% (inactive)
6,O=C(OCc1ccccc1)c1ccccc1,111% (inactive) and 79.6% (inactive)
7,NCCCCCC(=O)O,100% (inactive) [middle of 4 runs]
8,N#Cc1c(N)nc2c(c(-c3ccc(Cl)cc3)nn2-c2ccccc2)c1C#N,102% [100 µM] (inactive)
9,Cc1ccc(C(=O)c2ccc(C)cc2)cc1,89.3% (inactive) and 93.6% (inactive)
10,CC1NC(C)c2ccc3ccccc3c2O1 (stereo not given),88.6% (inactive)
11,COc1ccc(COC=O)cc1,95.5% (inactive)
12,COC(=O)C(Cc1cn(C(C)=O)c2ccccc12)P(=O)(OC)OC (stereo not given),103% (inactive)
13,CC(=O)Oc1ccc(C2(c3ccc(OC(C)=O)cc3)C(=O)Nc3ccccc32)cc1,95.7% (inactive) and 83.2% (inactive)
14,COc1cc([C@@H]2c3cc4c(cc3[C@H](O)[C@H]3COC(=O)[C@@H]23)OCO4)cc(OC)c1OC,-13.6% (active) and -44.2% (active)
15,CC1CCC(=O)N1c1ccc(N)cc1 (stereo not given),85.2% (inactive)
16,Cc1cc(O)c(C(C)C)cc1N=O,93.8% (inactive) and 74.7% (inactive)
17,O=C1CCC(=O)N1CC1CC2CCC1C2 (stereo not given),91.8% (inactive) and 95.2% (inactive)
18,CCOC(=O)c1ccc(N2C(=O)C(Cl)(c3ccccc3)C2c2ccco2)cc1 (stereo not given),34.2% (inactive)
19,CC(CN(C)C)CN1c2ccccc2Sc2ccccc21 (stereo not given),81.1% (inactive) and 116% (inactive) and 87.2% (inactive)
20,O=P(O)(O)OC1C(OP(=O)(O)O)C(OP(=O)(O)O)C(OP(=O)(O)O)C(OP(=O)(O)O)C1OP(=O)(O)O.[Cu+2] (stereo not given),101% (inactive)

row,Compound,growth
1,O=C1C2=C(Nc3cc(Cl)ccc3N2)OC1c1c[nH]c2ccc(COc3ccccc3)cc12 (stereo not given),54.8% (inactive)
2,COc1ccc2oc3cc(NCCN(C)C)ccc3c(=O)c2c1,65.7% (inactive)
3,CCCC(=O)Oc1ccc(CC)cc1,93% (inactive)
4,O=C(c1ccc(Cl)cc1)C1C(c2ccccc2)C1[N+](=O)[O-] (stereo not given),101% (inactive)
5,CCc1ccc(OC(=O)CCl)cc1,102% (inactive)
6,CC(C)(C)OC(=O)CC1(O)CCCCC1,102% (inactive)
7,Nc1ccc(O)c(C(=O)O)c1,102% (inactive) and 101% (inactive)
8,O=[N+]([O-])c1ccc(N2CCN=N2)cc1,78.8% (inactive)
9,C/C=C(/C(=O)NC(N)=O)C(C)C,108% (inactive)
10,COC(=O)c1ccccc1Cl,102% (inactive)
11,CCOC(=O)C1=CC(=O)CC(C)(C)O1,79.7% (inactive) and 96.2% (inactive)
12,Cc1ccc(NC(=S)N/C=C(\c2ccccc2)S(=O)Cc2ccccc2)c(C)c1 (stereo not given),90.5% (inactive)
13,O=c1ccn2c(n1)OC1CC2OC1COC(c1ccccc1)(c1ccccc1)c1ccccc1 (stereo not given),60.7% [100 µM] (inactive)
14,C/C(=C\c1ccccc1)C(O)C(=O)c1nc2ccc([N+](=O)[O-])cc2[nH]c1=O (stereo not given),48.1% (inactive)
15,Cc1nc(Nc2ccc(Cl)cc2)c2cnn(-c3ccccc3)c2n1,105% (inactive)
16,COc1ccc(S(=O)(=O)c2ccc(F)cc2)cc1,83.3% (inactive)
17,Cc1cc2ccccc2c2cc3ccccc3cc12,81% (inactive)
18,CNc1ccc(Cl)cc1S(=O)(=O)c1ccccc1[N+](=O)[O-],78.3% (inactive) and 75% (inactive)
19,COc1cc(NCCCCCCCNC(C)C)c2nccc(C)c2c1,89.1% (inactive) and 91.7% (inactive)
20,CCCCNC(=O)c1ccccc1C,93.2% (inactive)
